Inconclusive results are not listed. A call without a number means that no potency is given here. Activity calls are given as the source filed them. Calls come from the whole dose curve; as a rule, active = well fitted cell-killing curve with a large enough effect; inconclusive = small, poorly fitted or top-dose-only effect; inactive = no such curve, though single readings can be large or run the other way.

This experiment can be described thus: qHTS of pediatric cancer cell lines to identify multiple opportunities for drug repurposing: Primary screen for NB1643 cells (AID 1347099). Note: nearly all actives have a fitted effect of over 50% in size. To be noted: NB1643 neuroblastoma viability, CellTiter-Glo luminescence, 48 h; series mostly up to 46 µM. From the text:
Drug repurposing or repositioning has been offered as a strategy for drug development in oncology programs. This approach has special potential for childhood cancers and other rare or orphan diseases, where the expected return on new drug development has been a disincentive to pharmaceuticals. […] In this project we exploit the poly-pharmacology of drugs to discover new indications via phenotypic screening of a panel of 19 well-characterized cell lines derived from solid tumors seen in children and adolescents. The goal is to identify approved drugs with previously unrecognized anticancer properties that has the potential to reveal new mechanisms and biological processes involved in carcinogenesis or drug resistance. We employed a titration-based paradigm (quantitative high-throughput screening or qHTS), where all compounds were tested at multiple concentrations for their effect on cell viability. Concentration-response curves (CRCs) were derived directly from the primary screen, and both potency and efficacy values were used to identify compounds with robust bioactivity profiles. We screened the NIH Chemical Genomics Center (NCGC) Pharmaceutical Collection (NPC) and Mechanism Interrogation Plate (MIPE) small molecule collections of approved and investigational compounds against these cell lines; and measured metabolically active cells after 48 hours of compound treatment as a proxy for cell viability. […] Assay Submitter: Nathalia J. Martinez, National Center for Advancing Translational Sciences, National Institutes of Health, Rockville, MD, USA; email: natalia.martinez@nih.gov Shen, M et al. Quantitative high-throughput phenotypic screening of pediatric cancer cell lines identifies multiple opportunities for drug repurposing. Oncotarget 2017 Dec 19;9(4):4758-4772. PMID 29435139.
The cells were obtained from University of North Carolina (UNC), Pediatric Preclinical Testing Program (PPT), and Coriell Institute (CI). qHTS cell viability assay: Cells were assayed in growth media at a density of 500-1,000 cells/well. Five microliters of cells were dispensed into 1,536-well, white, solid-bottom, TC-treated plates (Greiner Bio One) using a multidrop dispenser and incubated at 37 degrees C, 5% CO2, under a humidified atmosphere for 5 hours. Twenty-three nanoliters of compounds and controls (neutral control DMSO or positive control bortezomib at final concentration of 2.3 µM) were subsequently transferred by Kalypsys pintool. For primary screens, the MIPE collection was tested at 11-point dilutions (final concentrations range from 0.78 nM to 46 µM) and the NPC collection at 8-point dilutions (final concentrations range from 0.59 nM to 46 µM). Compounds tested in follow-up screens were assayed at 11-point dilutions. Cells were incubated for 48 hours, followed by addition of 3 µL of CellTiter-Glo (Promega). After a 15 min incubation at room temperature, samples were analyzed for luminescence intensity using a ViewLux High-throughput CCD imager equipped with clear filters.
Background: Quantitative high-throughput screening tests each substance at several concentrations.
Consider `O=C(/C=C/c1ccccc1)OCc1ccccc1`, for which the Potency entry was “inactive”.

Regarding `NC(=O)NS(=O)(=O)c1ccc(N)cc1`, the Potency entry is “inactive”.

With `CC(C)CCOC(=O)c1ccc(N(C)C)cc1`, the Potency entry is “inactive”.

For `OCC(O)CS` (stereo not given), the Potency entry is “inactive”.

`COC(=O)c1cccnc1`: the Potency entry is “inactive”.

For the compound `O=C(NCC(O)CO)c1c(I)c(C(=O)NCC(O)CO)c(I)c(N(CCO)C(=O)CO)c1I` (stereo not given), the Potency result is “inactive”.

On to `O=C(O)C(S)C(S)C(=O)O` (stereo not given), for which the Potency entry is “inactive”.

`c1ccc2[nH]ccc2c1`: the Potency entry was “inactive”.

In the case of `CC(=O)Oc1cccc(C)c1`, the Potency entry is “inactive”.

Regarding `CC1(C)[C@@H](OC(=O)CCC(=O)O)CC[C@]2(C)[C@H]3C(=O)C=C4[C@@H]5C[C@@](C)(C(=O)O)CC[C@]5(C)CC[C@@]4(C)[C@]3(C)CC[C@@H]12`, the Potency entry was “inactive”.

`O=C1c2ccccc2S(=O)(=O)N1CCCCN1CCN(c2ncccn2)CC1`: the Potency entry is “inactive”.

On to `Cc1cc(O)cc(C)c1Cl`, for which the Potency result is “inactive”.

For `O=C(O)c1ccccc1C(=O)Nc1ccc(S(=O)(=O)Nc2nccs2)cc1`, the Potency result is “inactive”.

For `CCOc1cc(NC(C)=O)ccc1C(=O)OC`, the Potency result was “inactive”.

Consider `CCN(CC)CCOC(=O)C(c1ccccc1)c1ccccc1`, for which the Potency result is “inactive”.

Turning to `CC(C)NC[C@@H](O)COc1ccc(CC(N)=O)cc1`, the Potency result is “inactive”.

For `CC[C@]12CCCN3CCc4c(n(c5ccccc45)[C@@](O)(C(=O)OC)C1)[C@@H]32`, the Potency result was “inactive”.

As to `CC(C)CCCC(C)CCCC(C)CCCCC(C)CCCC(C)CCCC(C)C` (stereo not given), the Potency result was “inactive”.

Consider `CC(CN(C)C)C(C)(O)Cc1ccc(Cl)cc1` (stereo not given), for which the Potency result is “inactive”.

As for `FC(F)(F)C(Cl)Br` (stereo not given), the Potency result was “inactive”.

Take `NNC(=O)CP(=O)(c1ccccc1)c1ccccc1`: the Potency result is “inactive”.

`CC[N+](CC)(CC(=O)Nc1c(C)cccc1C)Cc1ccccc1`: the Potency entry is “inactive”.

Consider `Cc1cc(=O)[nH]c(=S)[nH]1`, for which the Potency entry is “inactive”.

As for `O[C@@H]1CO[C@H]2[C@@H]1OC[C@@H]2O`, the Potency entry is “inactive”.

Turning to `CC1(c2ccccc2)OC(C(=O)O)=CC1=O` (stereo not given), the Potency result was “inactive”.

Take `CC(=O)N(CC(O)CN(C(C)=O)c1c(I)c(C(=O)NCC(O)CO)c(I)c(C(=O)NCC(O)CO)c1I)c1c(I)c(C(=O)NCC(O)CO)c(I)c(C(=O)NCC(O)CO)c1I` (stereo not given): the Potency result was “inactive”.

For `CC[C@H](C)[C@H](N)C(=O)O`, the Potency entry was “inactive”.

On to `CC(C)=CCC/C(C)=C/CO`, for which the Potency entry was “inactive”.

In the case of `CC(C)(C)C(=O)OCOC(=O)[C@@H]1N2C(=O)[C@@H](NC(=O)[C@H](N)c3ccccc3)[C@H]2SC1(C)C`, the Potency entry is “inactive”.

As for `OC(CCN1CCCC1)(c1ccccc1)C1CCCCC1` (stereo not given), the Potency entry was “inactive”.

On to `O=C(/C=C/c1ccc(O)c(O)c1)O[C@@H]1C[C@@](OC(=O)/C=C/c2ccc(O)c(O)c2)(C(=O)O)C[C@@H](O)[C@@H]1O`, for which the Potency entry was “inactive”.

In the case of `Cc1ccsc1/C=C/C1=NCCCN1C`, the Potency entry is “inactive”.

`COC(=O)c1ccccc1C(=O)c1ccc(OCCN2CCCCC2)cc1`: the Potency entry is “inactive”.

Take `COc1cc(C(=O)NCCCCCC(=O)O)cc(OC)c1OC`: the Potency entry is “inactive”.

In the case of `CC[N+](C)(CC)CCOC(=O)C1c2ccccc2Oc2ccccc21`, the Potency entry was “inactive”.

`CCCCCCCC(=O)OCC(COC(=O)CCCCCCC)OC(=O)CCCCCCC`: the Potency result is “inactive”.

For the compound `COc1ccc(C(=O)NCc2ccc(OCCN(C)C)cc2)cc1OC`, the Potency result is “inactive”.

For the compound `O=C(O)c1ccccc1OP(=O)(O)O`, the Potency entry was “inactive”.

For the compound `CC(C(=O)O)c1ccc2c(c1)Cc1cccnc1O2` (stereo not given), the Potency result was “inactive”.

Take `CN[C@@H]1[C@@H](O)[C@@H](O[C@@H]2[C@H](O)[C@H](O[C@H]3OC(CN)=CC[C@H]3N)[C@@H](N)C[C@H]2N)OCC1(C)O` (stereo not given in full): the Potency result is “inactive”.

The values are drawn from PubChem BioAssay (NCATS).
